According to PubChem BioAssay AID1159580 (chemical genetic matrix, 2015):
The whole screen tested about 5,500 compounds, of which about 2,000 (36%) were called active. Not shown: some 18% with an inconclusive outcome. No stated cut-off is given here; in the data, active means normalized growth mostly below about 0.91 (no sharp cut-off); inconclusive means no clear call, values can overlap the other calls; inactive means mostly above about 0.92. This is one part of the list.

Test: chemical genetic growth profiling, strain panel (AID 1159580);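 further: tested at 20 µM; growth read once vehicle control cultures reached saturation at 30 °C; 1 = growth at the plate median or of vehicle wells; lower values mean less growth of the strain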
Details: S. cerevisiae deletion strains, growth OD
[1] = locus YDL101C, strain DUN1, hits give low values
[2] = locus YHR030C, strain SLT2, hits give low values

Measured: normalized growth

COc1ccc(S(=O)(=O)Nc2ccccc2Oc2ccc(Cl)cc2Cl)cc1OC
inactive: locus YAL013W, strain DEP1, hits give low values 1.01 | locus YBR229C, strain ROT2, hits give low values 1.01 | locus YCL061C, strain MRC1, hits give low values 1.07 | [1] 1.08 | locus YDL134C, strain PPH21, hits give low values 1.01 | locus YDR150W, strain NUM1, hits give low values 0.933 | locus YEL061C, strain CIN8, hits give low values 0.999 | locus YGR078C, strain PAC10, hits give low values 1.04 | locus YGR229C, strain SMI1, hits give low values 0.995 | [2] 1.06 | locus YHR087W, strain rtc3, hits give low values 0.988 | locus YJL187C, strain SWE1, hits give low values 1 | locus YJR043C, strain POL32, hits give low values 1.05 | locus YJR075W, strain HOC1, hits give low values 1 | locus YKL190W, strain CNB1, hits give low values 1.01 | locus YLR039C, strain RIC1, hits give low values 1.06 | locus YLR058C, strain SHM2 (second series), hits give low values 0.988 | locus YLR085C, strain ARP6, hits give low values 1.08 | locus YLR262C, strain YPT6, hits give low values 0.99 | locus YML094W, strain GIM5, hits give low values 1 | locus YMR219W, strain ESC1, hits give low values 1 | locus YMR263W, strain SAP30, hits give low values 0.967 | locus YMR307W, strain GAS1, hits give low values 0.986 | locus YNL128W, strain TEP1, hits give low values 1 | locus YNL153C, strain GIM3, hits give low values 1.03 | locus YNL298W, strain CLA4 (second series), hits give low values 1.05 | locus YNL322C, strain KRE1, hits give low values 0.988 | locus YNR030W, strain Alg12, hits give low values 1.02 | locus YPL055C, strain LGE1, hits give low values 0.959 | locus YPL241C, strain CIN2, hits give low values 1.03 | locus YPR135W, strain CTF4, hits give low values 1.03

N#Cc1ccc(S(=O)(=O)Nc2ccccc2Oc2ccc(Cl)cc2Cl)cc1
inactive: locus YAR019C, strain CDC15, hits give low values 0.98 | locus YBL105C, strain PKC1, hits give low values 0.98 | locus YBR135W, strain CKS1, hits give low values 0.976 | locus YBR136W, strain MEC1, hits give low values 0.985 | locus YBR160W, strain CDC28, hits give low values 0.983 | locus YDL017W, strain CDC7, hits give low values 0.979 | locus YDL028C, strain MPS1, hits give low values 0.979 | [1] 0.986 | locus YDL108W, strain KIN28, hits give low values 0.973 | locus YDL132W, strain cdc53, hits give low values 0.979 | locus YDL214C, strain PRR2, hits give low values 0.968 | locus YDR052C, strain DBF4, hits give low values 0.979 | locus YDR054C, strain cdc34, hits give low values 0.974 | locus YDR226W, strain ADK1, hits give low values 0.969 | locus YDR477W, strain SNF1, hits give low values 0.935 | locus YER123W, strain YCK3, hits give low values 0.948 | locus YER133W, strain GLC7, hits give low values 0.928 | locus YFL009W, strain cdc4, hits give low values 0.987 | locus YFL029C, strain CAK1, hits give low values 0.979 | locus YFR003C, strain YPI1, hits give low values 0.974 | locus YFR019W, strain FAB1, hits give low values 0.955 | locus YFR028C, strain CDC14, hits give low values 0.98 | locus YGR040W, strain KSS1, hits give low values 0.945 | locus YGR052W, strain FMP48, hits give low values 0.985 | locus YGR092W, strain DBF2, hits give low values 0.879 | [2] 0.88 | locus YHR079C, strain IRE1, hits give low values 0.931 | locus YHR082C, strain KSP1, hits give low values 1.07 | locus YHR205W, strain SCH9, hits give low values 0.936 | locus YIL147C, strain SLN1, hits give low values 0.986 | locus YJL095W, strain BCK1, hits give low values 0.905 | locus YJL128C, strain PBS2, hits give low values 0.961 | locus YJL157C, strain FAR1, hits give low values 0.947 | locus YJR016C, strain ILV3, hits give low values 0.97 | locus YJR066W, strain TOR1 (second series), hits give low values 0.9 | locus YJR066W, strain TOR1, hits give low values 1.04 | locus YKL048C, strain ELM1, hits give low values 0.959 | locus YKL067W, strain YNK1, hits give low values 0.973 | locus YKL101W, strain HSL1, hits give low values 0.957 | locus YKL193C, strain SDS22, hits give low values 0.978 | locus YKL203C, strain TOR2, hits give low values 1.02 | locus YLR133W, strain CKI1, hits give low values 0.972 | locus YLR403W, strain SFP1, hits give low values 0.912 | locus YML070W, strain DAK1, hits give low values 0.94 | locus YMR001C, strain CDC5, hits give low values 0.982 | locus YMR205C, strain PFK2 (second series), hits give low values 0.972 | locus YMR277W, strain FCP1, hits give low values 0.973 | locus YNL006W, strain LST8, hits give low values 0.977 | locus YNL020C, strain ARK1, hits give low values 0.965 | locus YNL161W, strain CBK1, hits give low values 0.982 | locus YNL183C, strain NPR1, hits give low values 1.08 | locus YNL207W, strain RIO2, hits give low values 0.979 | locus YNL222W, strain SSU72, hits give low values 0.978 | locus YNL307C, strain MCK1 (second series), hits give low values 0.965 | locus YOL078W, strain AVO1, hits give low values 0.971 | locus YOL136C, strain PFK27, hits give low values 0.967 | locus YOR061W, strain CKA2, hits give low values 0.872 | locus YOR119C, strain RIO1, hits give low values 1.01 | locus YOR231W, strain MKK1, hits give low values 1.01 | locus YOR329C, strain SCD5, hits give low values 0.982 | locus YPL031C, strain PHO85, hits give low values 0.926 | locus YPL153C, strain RAD53, hits give low values 0.945 | locus YPL204W, strain HRR25, hits give low values 0.949 | locus YPL209C, strain IPL1, hits give low values 0.983 | locus YPL256C, strain CLN2, hits give low values 0.967 | locus YPR025C, strain CCL1, hits give low values 0.976 | locus YPR106W, strain ISR1, hits give low values 0.96 | locus YPR111W, strain DBF20, hits give low values 0.963 | strain NNK1, hits give low values 0.981 | strain TSCII, hits give low values 0.99
active: locus YLR113W, strain HOG1, hits give low values 0.836
